Here are results for ten compounds from PubChem BioAssay (NCATS).

Each structure is given as a SMILES string. “And” between values parts separate entries of the source, which are not always exact repeats. Equal entries are not always repeated. Records with an inconclusive call do not appear. The source made the active and inactive calls. Unless noted, calls follow the shape of the dose curve; as a rule, active = well fitted curve in the direction sought with a large enough effect; inconclusive = small, poorly fitted or top-dose-only effect, or another doubt; inactive = no such curve, though single readings can be large; an effect the other way counts as inactive or inconclusive.

Experiment [1] addresses Thyrotropin-releasing hormone receptor (Homo sapiens) (UniProt P34981). As to the kind of experiment: qHTS for Small Molecule Agonists and Allosteric Enhancers of Human TRH Receptor: Validation Screen for Agonists (AID 493127;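 active = calcium activation more than 3 SD above the typical response in the agonist read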;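 also: intracellular calcium rise by fluo-8 fluorescence before TRH EC20 addition; 0% is about no effect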). The settings on record: TRH receptor agonist cell assay; at 2 µM; stronger effect = higher value. The gist of the method: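 Cells 2000/well, 10% FCS, 18 h 33.5C/5% CO2 → fluo-8 Ca dye, RT 30 min–1.5 h → FDSS baseline 10 × 1 s → compound added → 230 cycles (1 s/cycle) agonist mode. TRH controls.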

Experiment [2] can be described thus: Nrf2 qHTS screen for inhibitors: Validation (AID 493153; active = well fitted inhibition curve with a large enough effect in the main read-out, with a control signal flat, not every such curve was filed as active). The settings on record: A549 ARE-Fluc reporter, 18-24 h; Potency: luciferase luminescence; viability change: measured here: cytotoxicity max response; luciferase luminescence, at 46.1 µM (top of the series). In short, it runs like this: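 Luminescence from an ARE-firefly luciferase reporter in A549 cells gives Nrf2 inhibition; an earlier CellTiter-Fluor fluorescent read flags cytotoxicity. Cells in 5% FBS OPTI-MEM received compound dilution series for 18-24 h at 37°C.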
For orientation: Quantitative high-throughput screening tests each substance at several concentrations.

Experiment [3] can be described thus: qHTS for Inhibitors of Cell Surface uPA Generation: Validation Assay (AID 493164). Also: 0% is about no effect. The following applies: mouse cells, plasminogen activation; series mostly up to 38.3 µM. In short, it runs like this:
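RAW 264.7 cells (4000/well) were plated overnight, then exposed for 18 h at 37 C, 5% CO2 to compounds in a 7-point 1:5 titration (2.45 nM–38.3 uM final). Intracellular ATP was read by ATP-Lite luminescence.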

The target in experiment [4] is Galactokinase (Homo sapiens) (UniProt P51570). Put plainly: qHTS Validation Assay for Inhibitors of Human Galactokinase (GALK) (AID 493189). Also: 0% is about no effect. The settings on record: purified human GALK enzyme activity, qHTS 7-point titration; series mostly up to 57.5 µM. The gist of the method: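 5 nM GALK / 100 uM galactose / 35 uM ATP, 20 mM HEPES pH8.0, 5 mM MgCl2, 60 mM NaCl, 1 mM DTT, 0.01% BSA (final). RT 1 h; Kinase-Glo Plus luminescence.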

Experiment [5] is described as follows: Validation screen for small molecules that induce DNA re-replication in SW480 colon adenocarcinoma cells (AID 504364). Also: 0% is about no effect. The following applies: DNA re-replication phenotype (high-content imaging); series mostly up to 46.1 µM. The gist of the method: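 250 cells/well; compound pinned in; 48 hr, 37 C, 5% CO2; Hoechst added, 40 min; nuclear fluorescence imaged, 405 ex / 500-530 em; re-replication scored as increase in high-intensity nuclei.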

For experiment [6], the target named is Peptidyl-prolyl cis-trans isomerase NIMA-interacting 1 (Homo sapiens) (UniProt Q13526). Put plainly: qHTS Validation Assay to Find Inhibitors of Pin1 (AID 504536; active = well fitted inhibition curve with a large enough effect in the polarisation, with a control signal flat, not every such curve was filed as active; the % refers to the polarisation;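 also: 0% = full Pin1 enzyme wells and -100% = no-enzyme wells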). The settings on record: Pin1 fluorescence polarization peptide binding assay; series mostly up to 57.5 µM. In short, it runs like this:
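Fluorescence polarization competition: compounds (titration) displace HiFluor-488-labeled Pin1-1b peptide from Pin1 (0.3 uM final) in pH 7.5 HEPES buffer with DTT, 10 min at room temperature; %Activity normalized to no-enzyme wells, curves fitted.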

The target of experiment [7] is Phosphoglycerate kinase, glycosomal (Trypanosoma brucei brucei) (UniProt P07378). As to the kind of experiment: qHTS Validation Assay to Find Inhibitors of Phosphoglycerate Kinase (AID 504547).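 Also: control wells lack PGK and mark full inhibition.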 The settings on record: enzymatic PGK inhibition, coupled luminescence read-out; series mostly up to 57.5 µM. The gist of the method: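 PGK activity was coupled to GAPDH (100nM final), which generates the unstable substrate 1,3-bisphosphoglycerate in-well. Reactions ran 60 minutes at room temperature in 100mM TEA pH 7.6, 5mM MgCl2, 0.01% Tween-20, then Kinase-Glo Plus luminescence was read.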

Experiment [8] deals with phosphoglycerate mutase (Leishmania major) (UniProt Q4Q090). Put plainly: qHTS Validation Assay to Find Inhibitors of Phosphoglycerate Mutase (AID 504548). Also: % is scaled to controls: 0 for no effect and ±100 for the full control effect. The settings on record: biochemical enzyme activity; series mostly up to 57.5 µM. The gist of the method:
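Lm PGAM 1.25nM final; 100 mM TEA pH 7.6, 5 mM MgCl2, 0.01% Tween-20; 45 min RT; Kinase-GloPlus, 10 min; end-point luminescence. Enzyme-free wells as negative controls.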

Experiment [9] deals with Ubiquitin carboxyl-terminal hydrolase 1 (Homo sapiens) (UniProt O94782). As to the kind of experiment: Inhibitors of USP1/UAF1: Pilot qHTS (AID 504865).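 Also: rhodamine fluorescence freed from ubiquitin-rhodamine substrate followed over time; top concentration of the series differs between compounds; % is scaled to controls: 0 for no effect and ±100 for the full control effect; nearly all actives have a fitted effect of over 35% in size.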 The settings on record: purified USP1/UAF1, Ub-rhodamine cleavage fluorescence; series mostly up to 114 µM. The gist of the method:
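In 50mM HEPES pH 7.8 containing 0.5mM EDTA, 1mM TCEP, 0.1 mg/ml BSA and 0.01% Tween-20, 1nM USP1/UAF1 is exposed to compound for 15 min, then Ub-Rho (150nM final) is added and fluorescence is read over time.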

Experiment [10] can be described thus: qHTS for Inhibitors of ATXN expression: Validation of Cytotoxic Assay (AID 588349). Also: % is scaled to controls: 0 for no effect and ±100 for the full control effect. The following applies: cytotoxicity counter-screen for ATXN expression inhibitors, cell viability; series mostly up to 57.1 µM. In short, it runs like this:
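Read-out: ATP-based luminescence (CellTiter Glo) reflecting viability of HEK293 cells after 72 hr incubation at 37 degrees C with a concentration series of each compound.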

Experiment [11] can be described thus: qHTS for Inhibitors of ATXN expression: Validation (AID 588378). Also: % is scaled to controls: 0 for no effect and ±100 for the full control effect; nearly all actives have a fitted effect of over 75% in size. The settings on record: cell-based ATXN2 expression reporter assay, luminescence; series mostly up to 57.1 µM. The gist of the method: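 Compounds were pinned onto attached HEK293 cells carrying an ATXN2-firefly luciferase construct and incubated 24 hrs at 37 degrees C. Each well then received a fluorescent viability reagent followed by luciferase substrate for end-point luminescence.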

Experiment [12] has as its target Bile acid receptor (Homo sapiens) (UniProt Q96RI1). Put plainly: qHTS assay for small molecule antagonists of farnesoid X receptor signaling (AID 588526; calls by dose curve; also: % is scaled to controls: 0 for no effect and ±100 for the full control effect). The following applies: HEK293T FXR-UAS-bla, beta-lactamase ratio, antagonist mode; series mostly up to 76.7 µM. In short, it runs like this: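 Antagonist mode: titrated compounds tested against chenodeoxycholic acid stimulation (normalized to 50 uM CDCA and DMSO) in GeneBLAzer HEK293T cells for 16 h. Beta-lactamase read by CCF4 fluorescence; IC50 from Hill fits.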

Experiment [13] deals with Glucocorticoid receptor (Homo sapiens) (UniProt P04150). Put plainly: qHTS assay for small molecule agonists of glucocorticoid receptor signaling (AID 588532; active = well fitted curve in the direction sought with a large enough effect in the signal ratio, with a control signal flat; the % refers to the signal ratio;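 also: 100% = dexamethasone at 0.1 µM and 0% = DMSO only wells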). The following applies: HeLa MMTV-bla, beta-lactamase ratio, agonist, 18 h; activation: stronger effect = higher value, percent of dexamethasone control, DMSO zero. In short, it runs like this:
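HeLa GRE-bla reporter cells; 18 h compound exposure at 37 C; 2 h CCF4 loading at room temperature; fluorescence at 460 and 530 nm; EC50 by Hill equation.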

For experiment [14] the target is unchanged. Put plainly: qHTS assay for small molecule antagonists of glucocorticoid receptor signaling (AID 588533; active = well fitted inhibition curve with a large enough effect in the signal ratio, with a control signal flat, not every such curve was filed as active; the % refers to the signal ratio;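 also: cells stimulated with 2 nM dexamethasone as agonist; % is scaled to controls: 0 for no effect and ±100 for the full control effect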). The settings on record: HeLa MMTV-bla, GRE beta-lactamase ratio, antagonist mode, 18 h; series mostly up to 76.8 µM. The gist of the method:
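Antagonist-mode qHTS: compound titrations added to GRE-bla HeLa cells, then dexamethasone 2 nM final; 18 h, 37 C. CCF4 FRET fluorescence normalized to dexamethasone and DMSO; IC50 from Hill fit.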

The nature of experiment [15]: qHTS assay for small molecule antagonists of peroxisome proliferator-activated receptor delta signaling (AID 588535; active = well fitted inhibition curve with a large enough effect in the signal ratio, with a control signal flat, not every such curve was filed as active; the % refers to the signal ratio;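 as to max response: cells co-treated with a PPAR-delta agonist as stimulator during compound exposure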). The following applies: HEK293T PPARd-UAS-bla, beta-lactamase FRET ratio, 18 h; 460 nm channel. In short, it runs like this:
(§1)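 Antagonist-mode beta-lactamase reporter (GeneBLAzer PPAR-delta-UAS-bla) in HEK293T cells, 2% charcoal/dextran FBS, 4000 cells/well. Compound titrations, 18 h at 37 C; CCF4 ratio read, IC50 and efficacy from Hill fits.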

Experiment [16] has as its target Peroxisome proliferator-activated receptor delta (Homo sapiens) (UniProt Q03181). Described as above. The following applies: HEK293T PPARd-UAS-bla, beta-lactamase FRET ratio, 18 h; series mostly up to 76.7 µM. The gist of the method:
as §1

Sequence of Ubiquitin carboxyl-terminal hydrolase 1 (Homo sapiens) (O94782 whole entry, looked up): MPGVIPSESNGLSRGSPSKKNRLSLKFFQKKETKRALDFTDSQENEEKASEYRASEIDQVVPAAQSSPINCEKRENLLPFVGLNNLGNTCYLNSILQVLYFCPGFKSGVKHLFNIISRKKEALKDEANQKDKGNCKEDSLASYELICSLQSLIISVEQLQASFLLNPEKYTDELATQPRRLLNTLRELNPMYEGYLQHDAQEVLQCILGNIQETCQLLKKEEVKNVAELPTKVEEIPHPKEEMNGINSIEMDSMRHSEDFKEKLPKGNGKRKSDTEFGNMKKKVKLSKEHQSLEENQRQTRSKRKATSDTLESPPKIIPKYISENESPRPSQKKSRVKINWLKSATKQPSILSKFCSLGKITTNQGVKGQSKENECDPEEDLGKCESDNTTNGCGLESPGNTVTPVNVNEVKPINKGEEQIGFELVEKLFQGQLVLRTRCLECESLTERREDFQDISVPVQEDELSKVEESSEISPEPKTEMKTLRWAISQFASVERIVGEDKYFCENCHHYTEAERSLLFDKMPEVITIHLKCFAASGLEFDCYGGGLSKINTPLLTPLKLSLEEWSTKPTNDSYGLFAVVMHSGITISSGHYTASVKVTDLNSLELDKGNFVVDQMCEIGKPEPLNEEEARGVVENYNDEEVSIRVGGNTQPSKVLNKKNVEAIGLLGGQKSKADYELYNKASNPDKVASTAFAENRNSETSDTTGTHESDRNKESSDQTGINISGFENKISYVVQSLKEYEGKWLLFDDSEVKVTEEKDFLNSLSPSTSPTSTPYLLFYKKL
Sequence of Glucocorticoid receptor (Homo sapiens) (P04150 whole entry, looked up): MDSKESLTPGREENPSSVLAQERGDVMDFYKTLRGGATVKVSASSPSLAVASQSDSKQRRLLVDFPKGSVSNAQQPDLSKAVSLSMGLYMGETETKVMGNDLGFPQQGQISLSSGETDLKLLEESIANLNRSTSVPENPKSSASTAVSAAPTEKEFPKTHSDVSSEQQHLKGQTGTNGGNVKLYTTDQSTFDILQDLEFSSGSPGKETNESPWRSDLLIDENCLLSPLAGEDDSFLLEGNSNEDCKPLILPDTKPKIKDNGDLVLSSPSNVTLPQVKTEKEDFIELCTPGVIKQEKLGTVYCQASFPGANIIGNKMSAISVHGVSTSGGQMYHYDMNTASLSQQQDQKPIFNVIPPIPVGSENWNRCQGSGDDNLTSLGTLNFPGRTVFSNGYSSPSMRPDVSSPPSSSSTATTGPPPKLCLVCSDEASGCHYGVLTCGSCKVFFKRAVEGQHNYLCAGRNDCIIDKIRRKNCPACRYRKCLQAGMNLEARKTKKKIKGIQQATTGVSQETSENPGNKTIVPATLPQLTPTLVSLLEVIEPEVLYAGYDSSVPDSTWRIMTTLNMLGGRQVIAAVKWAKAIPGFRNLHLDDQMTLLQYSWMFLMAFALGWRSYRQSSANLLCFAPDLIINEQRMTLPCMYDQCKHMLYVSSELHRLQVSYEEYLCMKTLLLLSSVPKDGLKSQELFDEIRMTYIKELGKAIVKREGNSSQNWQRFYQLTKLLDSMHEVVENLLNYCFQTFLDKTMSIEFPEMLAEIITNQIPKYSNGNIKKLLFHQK
Sequence of Thyrotropin-releasing hormone receptor (Homo sapiens) (P34981 whole entry, looked up): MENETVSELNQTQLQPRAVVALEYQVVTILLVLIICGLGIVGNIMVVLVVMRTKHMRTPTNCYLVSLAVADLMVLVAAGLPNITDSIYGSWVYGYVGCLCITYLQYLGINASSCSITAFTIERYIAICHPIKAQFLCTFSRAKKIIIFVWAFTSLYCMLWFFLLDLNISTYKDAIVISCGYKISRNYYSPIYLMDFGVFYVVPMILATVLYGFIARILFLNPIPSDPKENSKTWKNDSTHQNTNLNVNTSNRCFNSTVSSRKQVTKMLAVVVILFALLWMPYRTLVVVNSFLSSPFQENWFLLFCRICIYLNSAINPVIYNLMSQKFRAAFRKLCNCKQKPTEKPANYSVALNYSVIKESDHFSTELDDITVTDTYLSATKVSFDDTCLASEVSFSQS
Sequence of phosphoglycerate mutase (Leishmania major) (Q4Q090 1-553): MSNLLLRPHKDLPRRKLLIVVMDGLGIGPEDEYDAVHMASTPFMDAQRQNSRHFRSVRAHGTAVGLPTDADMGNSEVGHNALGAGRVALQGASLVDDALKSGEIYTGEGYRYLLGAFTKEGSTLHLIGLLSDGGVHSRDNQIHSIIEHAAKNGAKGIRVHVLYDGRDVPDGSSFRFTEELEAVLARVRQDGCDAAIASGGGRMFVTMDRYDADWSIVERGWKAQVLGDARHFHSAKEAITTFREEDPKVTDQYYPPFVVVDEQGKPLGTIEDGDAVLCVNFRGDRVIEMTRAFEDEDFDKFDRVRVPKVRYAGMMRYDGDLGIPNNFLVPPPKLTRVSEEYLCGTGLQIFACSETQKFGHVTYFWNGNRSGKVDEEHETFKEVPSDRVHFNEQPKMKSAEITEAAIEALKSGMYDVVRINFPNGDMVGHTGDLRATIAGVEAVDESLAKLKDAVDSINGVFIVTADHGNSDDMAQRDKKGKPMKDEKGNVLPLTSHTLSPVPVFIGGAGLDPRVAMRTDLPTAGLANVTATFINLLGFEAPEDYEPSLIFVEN
Sequence of Phosphoglycerate kinase, glycosomal (Trypanosoma brucei brucei) (P07378 whole entry, looked up): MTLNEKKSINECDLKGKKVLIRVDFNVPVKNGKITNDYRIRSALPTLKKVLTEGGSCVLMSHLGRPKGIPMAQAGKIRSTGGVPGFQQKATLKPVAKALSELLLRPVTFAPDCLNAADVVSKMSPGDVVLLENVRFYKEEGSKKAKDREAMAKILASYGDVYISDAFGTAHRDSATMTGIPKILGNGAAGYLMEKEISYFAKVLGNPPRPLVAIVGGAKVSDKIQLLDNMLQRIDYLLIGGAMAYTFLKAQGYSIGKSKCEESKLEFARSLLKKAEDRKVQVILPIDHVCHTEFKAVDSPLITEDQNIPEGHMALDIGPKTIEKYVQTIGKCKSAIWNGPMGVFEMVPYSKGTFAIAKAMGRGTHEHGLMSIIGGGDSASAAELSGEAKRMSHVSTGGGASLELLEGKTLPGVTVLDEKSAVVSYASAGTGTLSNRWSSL
Sequence of Galactokinase (Homo sapiens) (P51570 whole entry, looked up): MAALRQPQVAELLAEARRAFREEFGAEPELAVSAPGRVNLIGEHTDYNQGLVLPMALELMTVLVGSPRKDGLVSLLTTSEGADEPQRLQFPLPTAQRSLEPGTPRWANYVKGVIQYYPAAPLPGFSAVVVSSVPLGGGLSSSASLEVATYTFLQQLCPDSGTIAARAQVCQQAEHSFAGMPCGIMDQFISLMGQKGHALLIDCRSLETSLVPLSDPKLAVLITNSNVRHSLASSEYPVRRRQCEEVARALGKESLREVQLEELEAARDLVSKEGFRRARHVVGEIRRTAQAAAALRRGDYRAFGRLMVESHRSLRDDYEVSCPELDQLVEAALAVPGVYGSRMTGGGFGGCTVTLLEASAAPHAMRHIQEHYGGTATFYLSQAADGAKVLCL
Sequence of Peptidyl-prolyl cis-trans isomerase NIMA-interacting 1 (Homo sapiens) (Q13526 whole entry, looked up): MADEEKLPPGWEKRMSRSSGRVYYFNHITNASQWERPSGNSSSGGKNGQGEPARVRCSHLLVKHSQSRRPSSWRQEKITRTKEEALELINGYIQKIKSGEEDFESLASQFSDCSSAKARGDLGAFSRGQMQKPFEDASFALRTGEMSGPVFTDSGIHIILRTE
Sequence of Bile acid receptor (Homo sapiens) (Q96RI1 whole entry, looked up): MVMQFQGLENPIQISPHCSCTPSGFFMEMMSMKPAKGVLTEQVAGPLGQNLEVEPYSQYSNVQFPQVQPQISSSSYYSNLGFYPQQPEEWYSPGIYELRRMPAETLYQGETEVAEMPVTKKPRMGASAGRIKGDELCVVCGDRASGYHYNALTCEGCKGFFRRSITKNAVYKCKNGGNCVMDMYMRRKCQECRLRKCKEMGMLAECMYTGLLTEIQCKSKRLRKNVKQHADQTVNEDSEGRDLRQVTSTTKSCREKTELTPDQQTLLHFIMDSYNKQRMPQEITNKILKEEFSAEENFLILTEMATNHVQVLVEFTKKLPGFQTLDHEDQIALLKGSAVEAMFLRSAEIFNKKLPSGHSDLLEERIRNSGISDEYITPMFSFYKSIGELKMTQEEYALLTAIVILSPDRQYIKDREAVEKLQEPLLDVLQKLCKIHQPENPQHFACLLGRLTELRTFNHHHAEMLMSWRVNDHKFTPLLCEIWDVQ
Sequence of Peroxisome proliferator-activated receptor delta (Homo sapiens) (Q03181 whole entry, looked up): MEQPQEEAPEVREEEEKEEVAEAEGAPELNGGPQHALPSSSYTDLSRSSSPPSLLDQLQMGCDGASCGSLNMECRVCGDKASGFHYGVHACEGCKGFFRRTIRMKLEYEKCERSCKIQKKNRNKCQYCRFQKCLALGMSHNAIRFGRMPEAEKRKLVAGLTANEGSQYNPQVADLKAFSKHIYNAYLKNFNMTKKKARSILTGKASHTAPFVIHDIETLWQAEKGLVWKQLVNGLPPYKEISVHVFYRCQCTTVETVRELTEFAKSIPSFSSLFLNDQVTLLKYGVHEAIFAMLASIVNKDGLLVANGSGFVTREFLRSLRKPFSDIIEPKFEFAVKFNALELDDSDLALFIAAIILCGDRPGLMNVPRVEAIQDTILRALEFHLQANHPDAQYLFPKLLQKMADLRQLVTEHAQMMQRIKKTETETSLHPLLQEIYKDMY

Regarding `CCN(CC)CCNC(=O)c1cc(S(C)(=O)=O)ccc1OC`, the activation in experiment [1] was 0.0625% (inactive). Moreover, the Potency result in experiment [2], in experiment [9], in [10] and in [11] was “inactive” in each case. Further, the viability change in experiment [2] came out at 10.1%. The call in experiment [3], in [4], in experiment [5], in experiment [6], in [7] and in experiment [8] was inactive.
As to `CCCC(C(=O)OCCN(CC)CC)(c1ccccc1)c1ccccc1`, the activation in experiment [1] was -7.5% (inactive). Further, the Potency result in experiment [2], in experiment [9], in experiment [10] and in experiment [11] was “inactive” in each case. The viability change in [2] was -7.4%. Besides, the call in experiment [3], in [4], in experiment [5], in [6], in experiment [7] and in [8] was inactive.
On to `C=CCc1ccccc1OCC(O)CNC(C)C` (stereo not given), for which, in experiment [1], the activation was 0.312% (inactive). Further, the Potency result in [2], in [9] and in experiment [10] was “inactive” in each case. For the same compound, the viability change in experiment [2] was -7.73%. Moreover, the compound was called inactive in experiment [3], in [4], in [5], in [6], in experiment [7] and in experiment [8].
Regarding `CN(C)C/C=C(/c1ccc(Br)cc1)c1cccnc1`, in experiment [1], the activation is 0.375% (inactive). In addition, the Potency result in experiment [2] and in experiment [9] was “inactive” each time. The viability change in experiment [2] was determined as 11.1%. Further, the call in experiment [3], in [4], in experiment [5], in [6], in experiment [7] and in [8] was inactive.
Turning to `COc1ccc(CCN(C)CCCC(C#N)(c2cc(OC)c(OC)c(OC)c2)C(C)C)cc1OC` (stereo not given), the activation in [1] is 3% (inactive). Besides, the Potency entry in experiment [2] and in experiment [9] was “inactive” in each case. Moreover, the viability change in experiment [2] is -13.6%. Besides, the compound was called inactive in [3], in [4], in [5], in experiment [6], in [7] and in experiment [8].
Consider `CCNC(=O)N1CCN(CCCC(c2ccc(F)cc2)c2ccc(F)cc2)CC1`, for which the activation in experiment [1] was 6.5% (inactive). Besides, the Potency result in [2] and in experiment [9] was “inactive” in each case. The viability change in [2] was -3.28%. Moreover, the compound was classed as inactive in experiment [3], in [4], in [5], in experiment [6], in experiment [7] and in experiment [8].
In the case of `CC(=O)Oc1cc(C(C)C)c(OCCN(C)C)cc1C`, the activation in [1] is 1.31% (inactive). The Potency result in [2], in experiment [9] and in [11] was “inactive” each time. In [2], the viability change is -6.98%. Also, the compound was classed as inactive in experiment [3], in [4], in [5], in experiment [6], in [7] and in experiment [8].
Turning to `CCOC(=O)C1=C(C)NC(C)=C(C(=O)OC)C1c1cccc([N+](=O)[O-])c1` (stereo not given), the activation in experiment [1] was -4.62% (inactive). The Potency result in experiment [2], in [9] and in experiment [11] was “inactive” in each case. Further, in experiment [2], the viability change stood at 9.17%. Further, the compound was classed as inactive in experiment [3], in [4], in [5], in experiment [6], in [7] and in experiment [8].
For the compound `CCCCNC(=O)NS(=O)(=O)c1ccc(C)cc1`, the activation is 1.25% (inactive) in [1] and -10.2% (inactive) in experiment [13]. Besides, the Potency entry in [2], in experiment [9], in [10], in [11] and in [14] was “inactive” each time. For the same compound, in [2], the viability change was -5.96%. Further, the compound was classed as inactive in [3], in [4], in [5], in experiment [6], in experiment [7] and in experiment [8]. For the same compound, the outcome in [12] and in experiment [16] was inactive. Further, the max response in [15] was -29.2% and 9.07%.
`CNCCC(Oc1ccccc1OC)c1ccccc1` (stereo not given): the activation in experiment [1] is 2.38% (inactive). Besides, the Potency result in experiment [2], in experiment [9] and in experiment [10] was “inactive” in each case. The viability change in experiment [2] turned out to be 4.36%. For the same compound, the result in experiment [3], in experiment [4], in experiment [5], in experiment [6], in experiment [7] and in experiment [8] was inactive.
